Our source for the growth values is PubChem BioAssay (NCI).

This is part of a sample that, as a whole, favours compounds with a hit. Of some 83,000 tested, about 20% had one in any assay.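 Note: values are percent growth. 100 is the growth of untreated cells, values between 100 and 0 indicate rising inhibition; between -100 and 0 indicates cell death.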 The source made the active and inactive calls. Rule for the calls: active = growth percent below 10; inactive = the rest.

The first test concerns COLO 205 colon. The test can be described thus: NCI-60 one-dose screen, 48 h (100 = growth as untreated, 0 = no growth, -100 = all killed). To be noted: 10 µM unless noted.
Consider `O=C(c1cccc(C(=O)c2ccc3c4c(cccc24)C(=O)N(c2ccccc2)C3=O)c1)c1ccc2c3c(cccc13)C(=O)N(c1ccccc1)C2=O`, for which the growth was 102% (inactive).

Take `Cc1ccc[n+](CCC(N)=O)c1`: the growth was 107% (inactive).

With `Cc1ccc2nc(N)nnc2c1`, the growth is 141% (inactive).

As for `CCOc1ccncc1[N+](=O)[O-]`, the growth was 110% (inactive).

Regarding `Oc1cc(O)c2c(c1)O[C@H](c1ccc(O)c(O)c1)[C@@H](O)C2`, the growth was 108% (inactive).

As to `Cn1c(=O)c2nc3c(=O)n(C)c(=O)n(C)c3nc2n(C)c1=O`, the growth is 126% (inactive).

`C=CCOc1ccc(Cl)cc1Cl`: the growth was 109% (inactive).

On to `CCOC(=O)/C(O)=C(\C=N\C(=S)Nc1ccc(Cl)c(Cl)c1)C(=O)OCC`, for which the growth was 92.9% (inactive).

Take `CCOc1ccc(NC(=S)N2CCC(CCCC3CCN(C(=S)Nc4ccc(OCC)cc4)CC3)CC2)cc1`: the growth is 110% (inactive).

`Clc1ccc(C(SCc2ccccc2)SCc2ccccc2)cc1`: the growth was 90.1% (inactive).

As to `CC(=O)C1C(=O)C(=O)N(c2ccc(Cl)c(Cl)c2)C1=O` (configuration not stated), the growth was 103% (inactive).

On to `Cc1cc(Cl)cc(Cc2cc(Cl)cc(C)c2O)c1O`, for which the growth is 101% (inactive).

As to `c1ccc(Oc2c3ccccc3nc3ccccc23)cc1`, the growth was -10.5% (active).

Turning to `O=[N+]([O-])c1ccc2[nH]c(=S)n(/C=C(/c3ccc(Cl)cc3Cl)S(=O)(=O)Cc3ccc(Cl)cc3Cl)c2c1`, the growth was 99% (inactive).

For the compound `N#C/C(=C\c1ccc(C#N)cc1)C(=O)c1ccccc1`, the growth was 123% (inactive).

Regarding `COc1cc(OC)c(NC(=O)C(Sc2nc(C)cc(C)c2C#N)c2ccccc2)cc1Cl` (configuration not stated), the growth was 104% (inactive).

Consider `O=c1nc(Nc2cccc(Cl)c2)oc2cc(Cl)oc(=O)c12`, for which the growth is 80.1% (inactive).

Take `C/C(O)=C(/C=N\C(=S)Nc1ccc(S(=O)(=O)Nc2nccs2)cc1)C(=O)Nc1ccccc1C`: the growth was 104% (inactive).

As to `CC(O)C(F)(F)C(F)(F)C(F)(F)F` (configuration not stated), the growth is 116% (inactive).

`CCOP(=O)(NC(c1ccccc1)c1ccccc1)OCC`: the growth is 100% (inactive).

As to `CC(=O)OCC1OC(n2cnc3c(=S)nc(N)[nH]c32)C(OC(C)=O)C1OC(C)=O` (configuration not stated), the growth was 120% (inactive).

On to `CCCCn1cnc2c(=O)[nH]cnc21`, for which the growth is 111% (inactive).

Turning to `O=C(NCc1ccccc1)/C(=C/c1ccccc1)NC(=O)c1ccccc1`, the growth was 110% (inactive).

With `O=CNCCc1ccccc1`, the growth is 103% (inactive).

Take `COC1OC(C(COC(C)=O)OC(C)=O)C(OC(C)=O)C(OC(C)=O)C1OC(C)=O` (configuration not stated): the growth is 116% (inactive).

In the case of `O=S(Cc1ccccc1)/C(=C/NC(=S)Nc1cc(Cl)ccc1Cl)c1ccccc1` (configuration not stated), the growth is 109% (inactive).

Regarding `Cc1c(Cl)cccc1N=C=S`, the growth was 117% (inactive).

Turning to `CC(=O)C1C(=O)C(=O)N(c2cccc([N+](=O)[O-])c2)C1=O` (configuration not stated), the growth was 111% (inactive).

As to `CCOc1ccc2c(c1)c(C)cc(C)[n+]2CC`, the growth is 65.5% (inactive).

For `S=CN1CCCCC1`, the growth is 121% (inactive).

For `Cc1nc(C)c(C(=O)O)cc1C(=O)O`, the growth was 131% (inactive).

For the compound `Cc1cc(CC(=O)NCCO)n(CCO)c(=O)c1`, the growth is 104% (inactive).

As for `NC(CSSCC(N)C(=O)O)C(=O)O` (configuration not stated), the growth was -19.2% (active).

On to `C/C(O)=C(/C=N/C(=S)Nc1ccccc1)C(=O)Nc1ccccc1C`, for which the growth was 110% (inactive).

For `CC(C)(C)[Si](C)(C)OCC1OC(n2cnc3c(N)ncnc32)CC1OS(C)(=O)=O` (configuration not stated), the growth is 110% (inactive).

Consider `NNC(=O)N/N=C1\C(=O)N(c2nccs2)C(=O)C(=O)C1c1nc2ccccc2s1` (configuration not stated), for which the growth was 98.6% (inactive).

As for `C(=C\c1ccncc1)/c1ccncc1`, the growth was 115% (inactive).

Consider `CC(=O)NCNC(C)=O`, for which the growth is 118% (inactive).

The test system of the next test is DU-145 prostate. The test is described as above. Particulars: 10 µM unless noted.
Consider `Cc1ccc[n+](CCC(N)=O)c1`, for which the growth is 103% (inactive).

As for `Cc1ccc2nc(N)nnc2c1`, the growth is 98.4% (inactive).

In the case of `CCOc1ccncc1[N+](=O)[O-]`, the growth is 108% (inactive).

With `Cn1c(=O)c2nc3c(=O)n(C)c(=O)n(C)c3nc2n(C)c1=O`, the growth is 117% (inactive).

Regarding `CCOc1ccc(NC(=S)N2CCC(CCCC3CCN(C(=S)Nc4ccc(OCC)cc4)CC3)CC2)cc1`, the growth was 95.9% (inactive).

On to `Cc1cc(Cl)cc(Cc2cc(Cl)cc(C)c2O)c1O`, for which the growth was 30.5% (inactive).

Regarding `c1ccc(Oc2c3ccccc3nc3ccccc23)cc1`, the growth is 8.05% (active).

On to `O=[N+]([O-])c1ccc2[nH]c(=S)n(/C=C(/c3ccc(Cl)cc3Cl)S(=O)(=O)Cc3ccc(Cl)cc3Cl)c2c1`, for which the growth was 102% (inactive).

For the compound `N#C/C(=C\c1ccc(C#N)cc1)C(=O)c1ccccc1`, the growth is 107% (inactive).

As to `COc1cc(OC)c(NC(=O)C(Sc2nc(C)cc(C)c2C#N)c2ccccc2)cc1Cl` (configuration not stated), the growth was 102% (inactive).

`O=c1nc(Nc2cccc(Cl)c2)oc2cc(Cl)oc(=O)c12`: the growth is 113% (inactive).

Regarding `CC(O)C(F)(F)C(F)(F)C(F)(F)F` (configuration not stated), the growth was 119% (inactive).

As for `CC(=O)OCC1OC(n2cnc3c(=S)nc(N)[nH]c32)C(OC(C)=O)C1OC(C)=O` (configuration not stated), the growth is 53.1% (inactive).

Regarding `O=C(NCc1ccccc1)/C(=C/c1ccccc1)NC(=O)c1ccccc1`, the growth was 111% (inactive).

Take `COC1OC(C(COC(C)=O)OC(C)=O)C(OC(C)=O)C(OC(C)=O)C1OC(C)=O` (configuration not stated): the growth was 115% (inactive).

In the case of `O=S(Cc1ccccc1)/C(=C/NC(=S)Nc1cc(Cl)ccc1Cl)c1ccccc1` (configuration not stated), the growth was 106% (inactive).

As to `Cc1c(Cl)cccc1N=C=S`, the growth was 112% (inactive).

As for `S=CN1CCCCC1`, the growth is 106% (inactive).

As to `Cc1cc(CC(=O)NCCO)n(CCO)c(=O)c1`, the growth is 110% (inactive).

As to `NC(CSSCC(N)C(=O)O)C(=O)O` (configuration not stated), the growth was 36% (inactive).

Turning to `CC(C)(C)[Si](C)(C)OCC1OC(n2cnc3c(N)ncnc32)CC1OS(C)(=O)=O` (configuration not stated), the growth was 105% (inactive).

In the case of `NNC(=O)N/N=C1\C(=O)N(c2nccs2)C(=O)C(=O)C1c1nc2ccccc2s1` (configuration not stated), the growth was 103% (inactive).

On to `C(=C\c1ccncc1)/c1ccncc1`, for which the growth was 145% (inactive).

Turning to `CC(=O)NCNC(C)=O`, the growth is 118% (inactive).
